Key:
[1] = test system: Epidermal growth factor receptor (Homo sapiens), P00533 [T790M]; details: at 1 µM
[2] = test system: Epidermal growth factor receptor (Homo sapiens), P00533 [L858R,T790M]; details: at 0.1 µM
[3] = test system: Epidermal growth factor receptor (Homo sapiens), P00533 [L858R,T790M]; details: at 1 µM
[4] = target: Ephrin type-A receptor 2 (Homo sapiens) (UniProt P29317); details: at 0.1 µM
[5] = target: Ephrin type-A receptor 2 (Homo sapiens) (UniProt P29317); details: at 1 µM
[6] = target: T1, Ephrin type-A receptor 3 (Homo sapiens) (UniProt P29320); details: at 0.1 µM
T1 sequence (whole entry): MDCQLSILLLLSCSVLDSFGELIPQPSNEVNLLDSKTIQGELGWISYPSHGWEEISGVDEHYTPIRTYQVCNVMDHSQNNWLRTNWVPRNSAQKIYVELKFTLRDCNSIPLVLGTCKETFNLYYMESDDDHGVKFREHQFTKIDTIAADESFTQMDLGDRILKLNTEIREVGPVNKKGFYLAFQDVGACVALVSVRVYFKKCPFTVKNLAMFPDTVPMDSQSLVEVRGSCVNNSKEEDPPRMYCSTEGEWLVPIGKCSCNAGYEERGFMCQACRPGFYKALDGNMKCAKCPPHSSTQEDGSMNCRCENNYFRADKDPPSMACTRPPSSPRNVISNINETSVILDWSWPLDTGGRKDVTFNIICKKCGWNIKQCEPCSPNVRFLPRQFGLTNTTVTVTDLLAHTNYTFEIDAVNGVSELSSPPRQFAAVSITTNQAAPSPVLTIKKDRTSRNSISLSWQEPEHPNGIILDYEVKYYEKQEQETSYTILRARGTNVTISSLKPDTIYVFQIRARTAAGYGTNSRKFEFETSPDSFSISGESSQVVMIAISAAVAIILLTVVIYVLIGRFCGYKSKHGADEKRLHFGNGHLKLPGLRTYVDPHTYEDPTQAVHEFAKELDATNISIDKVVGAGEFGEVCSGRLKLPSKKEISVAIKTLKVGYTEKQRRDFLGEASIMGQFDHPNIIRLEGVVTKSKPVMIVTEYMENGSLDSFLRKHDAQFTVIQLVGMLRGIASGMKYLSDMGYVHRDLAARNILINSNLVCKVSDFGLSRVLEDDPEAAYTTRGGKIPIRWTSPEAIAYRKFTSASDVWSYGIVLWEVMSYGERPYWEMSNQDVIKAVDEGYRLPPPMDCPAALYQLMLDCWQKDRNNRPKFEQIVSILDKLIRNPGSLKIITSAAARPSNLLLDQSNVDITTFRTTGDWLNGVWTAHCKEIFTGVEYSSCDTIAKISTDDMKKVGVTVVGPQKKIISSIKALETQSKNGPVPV

[7] = target: T1, Ephrin type-A receptor 3 (Homo sapiens); details: at 1 µM
[8] = target: Ephrin type-A receptor 4 (Homo sapiens) (UniProt P54764); details: at 0.1 µM
Chain of Ephrin type-A receptor 4 (Homo sapiens) (P54764 whole entry): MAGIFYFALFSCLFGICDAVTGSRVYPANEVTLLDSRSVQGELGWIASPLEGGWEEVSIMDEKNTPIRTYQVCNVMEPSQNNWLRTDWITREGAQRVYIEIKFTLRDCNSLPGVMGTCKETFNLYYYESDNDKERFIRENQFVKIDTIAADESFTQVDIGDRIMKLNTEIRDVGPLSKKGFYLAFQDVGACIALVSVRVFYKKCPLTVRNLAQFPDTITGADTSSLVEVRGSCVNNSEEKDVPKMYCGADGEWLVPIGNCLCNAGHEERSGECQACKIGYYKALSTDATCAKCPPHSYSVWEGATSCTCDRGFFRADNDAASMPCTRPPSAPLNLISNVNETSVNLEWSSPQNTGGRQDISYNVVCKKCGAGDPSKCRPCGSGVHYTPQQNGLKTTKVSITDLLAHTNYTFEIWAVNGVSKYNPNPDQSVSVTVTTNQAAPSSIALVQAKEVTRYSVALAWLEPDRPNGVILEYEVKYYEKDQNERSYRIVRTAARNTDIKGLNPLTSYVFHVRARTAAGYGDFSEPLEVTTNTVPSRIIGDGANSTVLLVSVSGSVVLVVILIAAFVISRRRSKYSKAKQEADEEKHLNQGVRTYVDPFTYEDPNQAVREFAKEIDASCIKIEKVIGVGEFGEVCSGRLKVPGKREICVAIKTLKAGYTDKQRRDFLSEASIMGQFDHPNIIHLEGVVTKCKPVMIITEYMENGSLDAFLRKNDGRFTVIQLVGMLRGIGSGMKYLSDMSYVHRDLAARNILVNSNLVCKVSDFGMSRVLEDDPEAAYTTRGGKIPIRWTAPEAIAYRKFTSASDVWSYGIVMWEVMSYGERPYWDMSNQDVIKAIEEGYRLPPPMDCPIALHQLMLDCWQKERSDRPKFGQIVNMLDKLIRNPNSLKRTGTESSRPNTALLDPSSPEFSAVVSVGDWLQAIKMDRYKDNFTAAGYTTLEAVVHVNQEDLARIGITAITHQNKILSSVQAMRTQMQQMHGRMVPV

[9] = target: Ephrin type-A receptor 4 (Homo sapiens) (UniProt P54764); details: at 1 µM
[10] = target: T2, Ephrin type-B receptor 2 (Homo sapiens) (UniProt P29323); details: at 0.1 µM
T2 sequence (whole entry): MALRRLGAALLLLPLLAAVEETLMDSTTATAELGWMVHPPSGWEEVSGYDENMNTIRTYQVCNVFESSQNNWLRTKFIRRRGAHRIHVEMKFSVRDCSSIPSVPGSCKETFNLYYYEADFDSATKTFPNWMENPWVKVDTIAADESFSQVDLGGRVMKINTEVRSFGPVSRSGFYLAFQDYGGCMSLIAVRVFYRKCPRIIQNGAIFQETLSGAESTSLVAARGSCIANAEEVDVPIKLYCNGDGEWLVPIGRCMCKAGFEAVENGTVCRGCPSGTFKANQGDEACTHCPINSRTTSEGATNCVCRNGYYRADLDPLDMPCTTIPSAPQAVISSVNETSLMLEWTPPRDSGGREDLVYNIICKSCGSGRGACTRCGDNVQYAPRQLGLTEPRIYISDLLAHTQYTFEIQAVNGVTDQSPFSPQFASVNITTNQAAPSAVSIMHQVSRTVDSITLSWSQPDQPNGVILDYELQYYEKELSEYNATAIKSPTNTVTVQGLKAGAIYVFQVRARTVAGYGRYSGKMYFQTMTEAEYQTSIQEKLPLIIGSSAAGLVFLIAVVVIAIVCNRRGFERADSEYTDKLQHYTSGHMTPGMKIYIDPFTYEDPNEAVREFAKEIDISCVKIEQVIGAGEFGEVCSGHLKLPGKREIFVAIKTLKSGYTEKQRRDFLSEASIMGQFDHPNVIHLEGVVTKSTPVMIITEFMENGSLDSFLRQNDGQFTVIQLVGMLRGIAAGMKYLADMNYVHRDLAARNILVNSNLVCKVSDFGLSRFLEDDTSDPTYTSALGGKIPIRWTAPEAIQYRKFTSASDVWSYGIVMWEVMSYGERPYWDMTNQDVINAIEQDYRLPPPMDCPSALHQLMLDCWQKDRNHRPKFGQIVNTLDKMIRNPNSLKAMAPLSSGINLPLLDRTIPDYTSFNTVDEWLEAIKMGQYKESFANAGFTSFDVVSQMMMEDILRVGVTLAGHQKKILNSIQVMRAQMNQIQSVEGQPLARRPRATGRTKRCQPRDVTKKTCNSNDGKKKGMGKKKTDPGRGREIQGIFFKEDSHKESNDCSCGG

[11] = target: T2, Ephrin type-B receptor 2 (Homo sapiens); details: at 1 µM
[12] = target: T3, Ephrin type-B receptor 3 (Homo sapiens) (UniProt P54753); details: at 0.1 µM
T3 sequence (whole entry): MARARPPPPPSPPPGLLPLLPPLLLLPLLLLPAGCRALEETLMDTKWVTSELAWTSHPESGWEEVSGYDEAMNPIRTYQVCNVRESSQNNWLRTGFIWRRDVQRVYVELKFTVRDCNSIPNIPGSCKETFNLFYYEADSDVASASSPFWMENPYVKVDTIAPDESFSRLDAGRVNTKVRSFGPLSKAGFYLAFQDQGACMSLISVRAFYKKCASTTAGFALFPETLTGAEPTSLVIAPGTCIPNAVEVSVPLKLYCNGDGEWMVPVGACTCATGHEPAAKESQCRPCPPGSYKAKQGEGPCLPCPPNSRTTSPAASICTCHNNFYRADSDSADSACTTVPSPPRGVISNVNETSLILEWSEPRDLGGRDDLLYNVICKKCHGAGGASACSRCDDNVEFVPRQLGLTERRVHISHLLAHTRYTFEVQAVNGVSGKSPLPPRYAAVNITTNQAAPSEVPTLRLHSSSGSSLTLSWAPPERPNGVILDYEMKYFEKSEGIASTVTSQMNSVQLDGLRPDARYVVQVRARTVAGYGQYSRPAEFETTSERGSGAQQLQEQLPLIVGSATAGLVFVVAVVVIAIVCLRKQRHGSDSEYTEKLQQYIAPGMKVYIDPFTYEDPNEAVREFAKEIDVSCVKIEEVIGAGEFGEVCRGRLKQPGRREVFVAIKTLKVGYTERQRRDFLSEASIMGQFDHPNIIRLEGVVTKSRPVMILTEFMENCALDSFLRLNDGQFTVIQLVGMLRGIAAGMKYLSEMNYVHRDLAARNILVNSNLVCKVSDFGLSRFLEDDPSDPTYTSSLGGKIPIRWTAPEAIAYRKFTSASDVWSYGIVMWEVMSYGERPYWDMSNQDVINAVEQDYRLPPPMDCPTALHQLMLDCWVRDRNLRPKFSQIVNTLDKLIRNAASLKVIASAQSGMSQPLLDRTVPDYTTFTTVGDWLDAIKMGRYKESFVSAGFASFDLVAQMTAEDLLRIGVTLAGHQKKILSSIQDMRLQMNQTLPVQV

[13] = target: T3, Ephrin type-B receptor 3 (Homo sapiens); details: at 1 µM
[14] = target: T4, Ephrin type-B receptor 4 (Homo sapiens) (UniProt P54760); details: at 0.1 µM
T4 sequence (whole entry): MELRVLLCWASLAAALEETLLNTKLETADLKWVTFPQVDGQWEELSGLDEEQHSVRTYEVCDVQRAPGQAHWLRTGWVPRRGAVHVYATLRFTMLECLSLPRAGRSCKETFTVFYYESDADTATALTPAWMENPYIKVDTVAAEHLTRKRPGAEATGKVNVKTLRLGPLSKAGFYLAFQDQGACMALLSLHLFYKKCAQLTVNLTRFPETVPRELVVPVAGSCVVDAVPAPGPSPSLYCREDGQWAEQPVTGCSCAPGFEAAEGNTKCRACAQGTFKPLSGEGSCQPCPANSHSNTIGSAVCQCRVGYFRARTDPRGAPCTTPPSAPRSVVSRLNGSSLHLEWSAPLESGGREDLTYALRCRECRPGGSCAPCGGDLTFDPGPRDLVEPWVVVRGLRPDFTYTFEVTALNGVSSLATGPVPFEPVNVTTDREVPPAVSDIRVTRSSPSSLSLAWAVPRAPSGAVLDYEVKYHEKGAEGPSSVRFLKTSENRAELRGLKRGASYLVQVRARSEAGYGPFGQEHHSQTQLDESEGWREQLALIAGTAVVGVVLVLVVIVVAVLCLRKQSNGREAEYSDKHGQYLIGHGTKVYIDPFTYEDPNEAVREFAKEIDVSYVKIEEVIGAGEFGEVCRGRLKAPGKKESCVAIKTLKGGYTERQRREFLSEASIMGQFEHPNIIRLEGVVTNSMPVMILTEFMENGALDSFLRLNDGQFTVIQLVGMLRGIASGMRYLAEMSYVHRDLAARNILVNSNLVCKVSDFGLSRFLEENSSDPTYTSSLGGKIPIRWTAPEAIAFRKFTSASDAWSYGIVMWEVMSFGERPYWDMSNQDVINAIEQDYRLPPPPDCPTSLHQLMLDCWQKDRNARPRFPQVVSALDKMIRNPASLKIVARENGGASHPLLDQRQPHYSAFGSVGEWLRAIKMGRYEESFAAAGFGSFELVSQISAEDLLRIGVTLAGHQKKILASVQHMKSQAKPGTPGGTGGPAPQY

[15] = target: T4, Ephrin type-B receptor 4 (Homo sapiens); details: at 1 µM
[16] = target: Receptor tyrosine-protein kinase erbB-2 (Homo sapiens) (UniProt P04626); details: at 0.1 µM
Chain of Receptor tyrosine-protein kinase erbB-2 (Homo sapiens) (P04626 whole entry): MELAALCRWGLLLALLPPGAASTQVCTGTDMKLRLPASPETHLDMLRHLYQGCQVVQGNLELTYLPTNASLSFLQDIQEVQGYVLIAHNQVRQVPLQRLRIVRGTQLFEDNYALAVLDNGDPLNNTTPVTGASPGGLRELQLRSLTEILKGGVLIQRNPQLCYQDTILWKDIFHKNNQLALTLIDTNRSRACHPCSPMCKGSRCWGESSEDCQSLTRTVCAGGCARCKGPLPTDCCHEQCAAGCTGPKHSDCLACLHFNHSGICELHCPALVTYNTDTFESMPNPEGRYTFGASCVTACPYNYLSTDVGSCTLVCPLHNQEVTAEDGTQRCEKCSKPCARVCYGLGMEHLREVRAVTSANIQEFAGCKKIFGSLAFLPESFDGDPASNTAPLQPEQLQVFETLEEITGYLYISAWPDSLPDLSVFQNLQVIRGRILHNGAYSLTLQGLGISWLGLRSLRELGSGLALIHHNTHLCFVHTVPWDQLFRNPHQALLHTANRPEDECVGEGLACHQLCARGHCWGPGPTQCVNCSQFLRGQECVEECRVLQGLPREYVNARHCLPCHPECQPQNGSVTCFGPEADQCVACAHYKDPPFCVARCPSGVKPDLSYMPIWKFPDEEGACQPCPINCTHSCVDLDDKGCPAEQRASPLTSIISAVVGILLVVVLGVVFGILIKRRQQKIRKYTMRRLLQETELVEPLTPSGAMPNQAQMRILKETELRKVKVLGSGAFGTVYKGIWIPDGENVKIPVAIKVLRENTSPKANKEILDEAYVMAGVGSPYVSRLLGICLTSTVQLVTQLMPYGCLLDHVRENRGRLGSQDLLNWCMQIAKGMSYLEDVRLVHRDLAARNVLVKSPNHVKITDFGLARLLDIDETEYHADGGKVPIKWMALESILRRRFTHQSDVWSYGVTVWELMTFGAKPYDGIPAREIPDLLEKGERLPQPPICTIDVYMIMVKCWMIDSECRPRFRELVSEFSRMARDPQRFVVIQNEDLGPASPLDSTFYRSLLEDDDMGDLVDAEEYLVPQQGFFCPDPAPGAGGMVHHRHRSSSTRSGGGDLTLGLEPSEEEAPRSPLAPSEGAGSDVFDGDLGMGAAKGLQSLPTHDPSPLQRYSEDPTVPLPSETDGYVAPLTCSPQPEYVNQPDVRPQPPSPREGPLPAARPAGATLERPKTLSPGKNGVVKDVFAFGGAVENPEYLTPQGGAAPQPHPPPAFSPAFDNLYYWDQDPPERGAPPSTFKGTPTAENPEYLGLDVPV

[17] = target: Receptor tyrosine-protein kinase erbB-2 (Homo sapiens) (UniProt P04626); details: at 1 µM
[18] = target: Receptor tyrosine-protein kinase erbB-4 (Homo sapiens) (UniProt Q15303); details: at 0.1 µM
[19] = target: Receptor tyrosine-protein kinase erbB-4 (Homo sapiens) (UniProt Q15303); details: at 1 µM
[20] = target: Tyrosine-protein kinase Fer (Homo sapiens) (UniProt P16591); details: at 0.1 µM;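 note: reported figures are averaged percent inhibition of FER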

Chain of Epidermal growth factor receptor (Homo sapiens), P00533 [T790M] (P00533 whole entry T790M): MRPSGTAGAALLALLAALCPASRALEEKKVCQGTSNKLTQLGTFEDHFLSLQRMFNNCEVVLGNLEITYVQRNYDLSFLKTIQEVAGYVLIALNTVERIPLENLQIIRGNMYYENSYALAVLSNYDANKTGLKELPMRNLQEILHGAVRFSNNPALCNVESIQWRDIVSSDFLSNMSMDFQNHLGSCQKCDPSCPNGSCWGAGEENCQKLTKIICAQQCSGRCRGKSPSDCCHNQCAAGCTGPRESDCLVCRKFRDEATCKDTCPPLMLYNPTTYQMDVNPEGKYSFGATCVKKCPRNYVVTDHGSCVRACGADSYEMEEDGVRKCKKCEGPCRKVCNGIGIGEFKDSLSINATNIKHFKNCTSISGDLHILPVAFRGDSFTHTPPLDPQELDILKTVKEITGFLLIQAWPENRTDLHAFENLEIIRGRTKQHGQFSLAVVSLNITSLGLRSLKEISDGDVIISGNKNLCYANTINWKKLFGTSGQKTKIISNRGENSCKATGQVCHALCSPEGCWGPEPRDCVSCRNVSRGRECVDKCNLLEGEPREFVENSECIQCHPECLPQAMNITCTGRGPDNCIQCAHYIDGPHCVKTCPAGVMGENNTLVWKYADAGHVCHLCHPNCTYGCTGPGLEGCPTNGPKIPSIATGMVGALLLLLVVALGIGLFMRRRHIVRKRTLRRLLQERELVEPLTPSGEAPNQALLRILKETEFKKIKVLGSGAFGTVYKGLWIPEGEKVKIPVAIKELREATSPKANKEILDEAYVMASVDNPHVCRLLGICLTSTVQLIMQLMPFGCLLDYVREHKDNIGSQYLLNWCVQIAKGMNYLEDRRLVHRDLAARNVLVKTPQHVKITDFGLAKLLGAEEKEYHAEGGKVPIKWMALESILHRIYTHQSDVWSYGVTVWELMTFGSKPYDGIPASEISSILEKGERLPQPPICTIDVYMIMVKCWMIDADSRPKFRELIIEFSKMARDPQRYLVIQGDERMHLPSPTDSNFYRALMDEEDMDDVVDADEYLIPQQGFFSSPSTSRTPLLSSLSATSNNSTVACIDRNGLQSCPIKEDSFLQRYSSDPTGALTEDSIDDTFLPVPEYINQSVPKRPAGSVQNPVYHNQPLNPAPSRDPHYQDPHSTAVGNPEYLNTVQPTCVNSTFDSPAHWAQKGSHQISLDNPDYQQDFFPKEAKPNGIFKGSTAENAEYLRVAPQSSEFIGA
Chain of Epidermal growth factor receptor (Homo sapiens), P00533 [L858R,T790M] (P00533 whole entry T790M/L858R, looked up): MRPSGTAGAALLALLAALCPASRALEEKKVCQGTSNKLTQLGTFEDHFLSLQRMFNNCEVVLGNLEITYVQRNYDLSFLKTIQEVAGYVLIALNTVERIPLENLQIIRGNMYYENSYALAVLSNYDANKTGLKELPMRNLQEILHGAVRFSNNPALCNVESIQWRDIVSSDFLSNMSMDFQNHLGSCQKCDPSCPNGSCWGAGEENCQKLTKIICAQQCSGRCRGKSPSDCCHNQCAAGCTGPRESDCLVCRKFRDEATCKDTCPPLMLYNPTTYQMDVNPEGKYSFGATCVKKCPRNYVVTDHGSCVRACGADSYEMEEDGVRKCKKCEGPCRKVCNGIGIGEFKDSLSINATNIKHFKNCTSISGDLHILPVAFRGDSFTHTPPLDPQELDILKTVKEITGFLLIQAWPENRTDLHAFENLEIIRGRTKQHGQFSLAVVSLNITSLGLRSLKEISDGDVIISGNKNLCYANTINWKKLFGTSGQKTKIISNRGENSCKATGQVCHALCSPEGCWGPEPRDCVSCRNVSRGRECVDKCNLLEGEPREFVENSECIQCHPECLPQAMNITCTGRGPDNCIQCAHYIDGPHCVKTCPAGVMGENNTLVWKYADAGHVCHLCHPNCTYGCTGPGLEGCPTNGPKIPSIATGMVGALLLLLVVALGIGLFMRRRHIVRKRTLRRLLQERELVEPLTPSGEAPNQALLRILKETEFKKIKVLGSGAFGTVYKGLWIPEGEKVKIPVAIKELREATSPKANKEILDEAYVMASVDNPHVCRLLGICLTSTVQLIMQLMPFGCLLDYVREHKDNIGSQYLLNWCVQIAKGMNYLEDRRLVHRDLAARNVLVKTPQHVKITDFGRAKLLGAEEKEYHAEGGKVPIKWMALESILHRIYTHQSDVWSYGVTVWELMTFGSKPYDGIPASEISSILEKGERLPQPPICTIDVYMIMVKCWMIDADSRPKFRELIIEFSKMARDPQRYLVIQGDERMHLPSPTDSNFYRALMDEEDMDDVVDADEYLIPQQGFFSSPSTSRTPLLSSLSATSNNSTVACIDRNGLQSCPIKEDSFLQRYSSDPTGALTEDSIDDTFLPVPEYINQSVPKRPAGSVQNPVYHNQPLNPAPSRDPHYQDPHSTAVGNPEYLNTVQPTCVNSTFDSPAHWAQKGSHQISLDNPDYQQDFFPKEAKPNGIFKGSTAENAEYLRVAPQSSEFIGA

For `CCS(=O)(=O)c1ccc(OC)c(Nc2ncc(-c3cccc(C(C)=O)c3)o2)c1`, the inhibition [1] was 4.71%, the inhibition [2] was 1.19% and the inhibition [3] was 7.18%. The inhibition [4] was 3.84%, the inhibition [5] was 2.23% and the inhibition [6] was 3.51%. It also gave an inhibition [7] of 6.85%, an inhibition [8] of 9.55% and an inhibition [9] of 16.9%. The inhibition [10] was 9.45%, the inhibition [11] was 21.8% and the inhibition [12] was 3.26%. It also gave an inhibition [13] of 5.98%, an inhibition [14] of 1.8% and an inhibition [15] of 6.82%. For the same compound, the inhibition [16] was 2.14%, the inhibition [17] was 6.11% and the inhibition [18] was 7.58%. For the same compound, the inhibition [19] was 11.1% and the inhibition [20] was 1.02%.
`CNC(=O)c1cncc(/C=C/c2ccccc2C)c1` showed an inhibition [1] of 4.37%, an inhibition [2] of 1.98% and an inhibition [3] of 6.74%. The inhibition [4] was 2.22%, the inhibition [5] was 3.92% and the inhibition [6] was 6.53%. The inhibition [7] was 6.47%, the inhibition [8] was 11.7% and the inhibition [9] was 26.1%. For the same compound, the inhibition [10] was 7.84%, the inhibition [11] was 19.7% and the inhibition [12] was 5.82%. The inhibition [13] was 4.91%, the inhibition [14] was 1.77% and the inhibition [15] was 9.19%. It also gave an inhibition [16] of 2.44%, an inhibition [17] of 6.67% and an inhibition [18] of 13.2%. The inhibition [19] was 14.8% and the inhibition [20] was 4.15%.
Compound `COc1cc(N2CCN(C(C)C)CC2)ccc1Nc1nc(Nc2cccc(F)c2C(=O)O)c2cc[nH]c2n1` has an inhibition [1] of 24.9%, an inhibition [2] of 9.68% and an inhibition [3] of 48.9%. The inhibition [4] was 0.65%, the inhibition [5] was -0.38% and the inhibition [6] was 2.98%. For the same compound, the inhibition [7] was 6.01%, the inhibition [8] was 8.47% and the inhibition [9] was 11.2%. The inhibition [10] was 9.96%, the inhibition [11] was 12.6% and the inhibition [12] was 3.69%. The inhibition [13] was 6.24%, the inhibition [14] was 2.82% and the inhibition [15] was 2.84%. The inhibition [16] was 3.72%, the inhibition [17] was 5.93% and the inhibition [18] was 11.7%. It also gave an inhibition [19] of 11.2% and an inhibition [20] of 32.5%.
`CS(=O)(=O)Nc1ccc(-c2ccc3c(NC(=O)C4CC4)n[nH]c3c2)cc1` was tested, and the inhibition [1] was 0.23%, the inhibition [2] was 0.3% and the inhibition [3] was 0.93%. It also gave an inhibition [4] of 2.88%, an inhibition [5] of 1.54% and an inhibition [6] of 5.15%. For the same compound, the inhibition [7] was 4.1%, the inhibition [8] was 5.41% and the inhibition [9] was 1.08%. The inhibition [10] was 9.15%, the inhibition [11] was 11.6% and the inhibition [12] was 4.92%. It also gave an inhibition [13] of 4.97%, an inhibition [14] of 2.13% and an inhibition [15] of 4.33%. It also gave an inhibition [16] of -0.58%, an inhibition [17] of -2.83% and an inhibition [18] of -5.65%. For the same compound, the inhibition [19] was 9.99% and the inhibition [20] was 9.81%.
